# Hits are enriched below; roughly 2.1% of the tested compounds scored in any of these assays.
# TDP-43 yeast inh – TDP-43 toxicity inhibition in yeast; TDP-43 expressing yeast growth rescue, BacTiter-Glo, 24 h; Potency, µM (top dose mostly 46.1 µM), without a hit: at the top dose growth rescue (activation), usual class: activators; 410,000 tested, 1.8% active; also: % of control where 0% means no effect; nearly all actives have a fitted effect of over 50% in size
#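 Luminescence from BacTiter-Glo reports growth of TDP-43-expressing yeast after 24 hr at 30 deg C with compound. Cells were raffinose-pregrown to mid-log, then seeded in galactose medium at OD600=0.02.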
# Abeta rescue – A-beta toxicity reversal in yeast | Potency, µM (series often up to 46.1 µM), actives largely listed as activators | yeast expressing A-beta42, growth rescue, OD600, 48 h; response scale: 0% DMSO, 100% iron-clioquinol control | AID 1347071 | 410,000 tested, 0.063% active; also: nearly all actives have a fitted effect of over 55% in size
#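 Yeast A-beta toxicity model in growth medium with pinned compounds, 48 h at 30 C; growth read as absorbance at 600 nm. Normalized to FeCl3/clioquinol equimolar mix (positive) and DMSO (negative).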
# aSyn rescue – rescues yeast growth from alpha-synuclein toxicity | 370,000 tested, 0.14% active | Potency, µM (series often up to 46.1 µM), without a hit: at the top dose growth rescue (activation), usual class: activators | AID 652106 | Yeast expressing alpha-synuclein, growth rescue, BacTiter-Glo, 24 h; also: % of control where 0% means no effect; nearly all actives have a fitted effect of over 65% in size
#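 Readout is rescue of growth in alpha-synuclein-expressing yeast, so inhibitors of toxicity appear as activators. Growth after 24 hr at 30 deg C in galactose medium is quantified by luminescence.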
# FUS suppressor – FUS proteinopathy suppression in yeast | S. cerevisiae FUS-expressing, growth rescue, OD600, 24 h | Potency, µM (highest dose often 76.6 µM), hits mostly activators | 390,000 tested, 0.24% active | AID 1347120;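 also: plate controls were DMSO vehicle for no effect and reference control for full effect; nearly all actives have a fitted effect of over 55% in size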
#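 Galactose (2%) drives FUS expression in yeast precultured in raffinose; seeding density OD 0.005. Test compounds incubated 24hr at 30C and 99% humidity before absorbance at 600 nm was measured.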
# * marks the source's active call; other numbers are inactive results; i = inactive; ? = inconclusive; · = no result given; [ ] = remark or other dose. Calls follow the shape of the dose curve; as a rule, active = well fitted curve in the direction sought with a large enough effect; inconclusive = small, poorly fitted or top-dose-only effect, or another doubt; inactive = no such curve, though single readings can be large; an effect the other way counts as inactive or inconclusive. Potency is read from the fitted curve at half-maximal effect.
SMILES,TDP-43 yeast inh,Abeta rescue,aSyn rescue,FUS suppressor
COC(=O)Oc1c(Br)c(=O)oc2ccccc12,3.5µM*,i,12%,i
Cc1ccc(Sc2c(C)nn(-c3ccccc3)c2OC(=O)C(C)(C)C)cc1,14µM*,i,·,i
COc1ccc(Cl)cc1NC(=O)CN(c1cccc(C)c1C)S(=O)(=O)c1ccccc1,15%,i,·,22µM*
Cc1cc(O)c(-c2cc(O)c(C)cc2O)cc1O,-2%,i,?,i
O=C(c1ccc(Cl)cc1)c1cc(-c2ccccn2)c(N2CCOCC2)s1,14µM*,i,5%,i
Cc1cc(NC(=O)Cn2nc(C)n3cccc3c2=O)ccc1Br,1%,i,·,i
Cn1c(-c2c(N)n(C3CCCC3)c3nc4ccccc4nc23)nc2ccccc21,13µM*,i,-9%,?
COc1cccc(CNc2nc3cc(-c4ccc(F)cc4)sc3c(=O)n2C)c1OC,0%,i,1%,i
COc1cc(OC)c(C2=NOC(C(=O)NCCc3ccccc3)C2)cc1Cl (stereo unspecified),6%,i,9%,i
O=C(c1ccco1)N(Cc1ccc([N+](=O)[O-])cc1)c1ccc(Cl)cc1,22µM*,i,10%,i
O=C(NCc1ccc(F)cc1)c1cc2cccc3c2n1CCS3,14µM*,i,·,i
O=C(Nc1nc2c(s1)CCCC2)c1ccc2ncsc2c1,13µM*,i,-35%,i
COC(=O)c1ccc(N=Nc2ccccc2)cc1,16µM*,i,1%,i
O=C(CCCOc1ccccc1)NCCc1ccccc1,7%[9.22 µM],i,3%,i
Cc1ccc(OCc2ccccc2C)c([N+](=O)[O-])n1,11µM*,i,4%,i
Cc1ccccc1NC(=O)Cc1nc(CN(C)CC(=O)Nc2cccc(F)c2)cs1,17%,i,-7%,i
O=S(=O)(NCc1cccs1)c1ccc(Br)cc1,13%,i,1%,i
CCOc1cc(C2Sc3ccccc3NC3=C2C(=O)c2ccccc23)ccc1O (stereo unspecified),11µM*,i,·,?
O=C(CSc1nnc(Cc2ccccc2)o1)N1CCc2ccccc21,8%,i[9.22 µM],-17%,?
COc1ccc(NC(=O)C2=NN(C3CCS(=O)(=O)C3)C(=O)CC2)cc1S(N)(=O)=O (stereo unspecified),19%,i,2%,i
CC(=O)NCCNC(=O)c1ccc(Cn2c(=O)[nH]c3ccsc3c2=O)cc1,-6%,i,7%,i
O=C(COc1ccccc1)Nc1nc(-c2cccnc2)cs1,10µM*,i,-8%,?
CC(C)(C#N)Nc1ccccc1,-3%,i,-4%,i
Cc1ccc(C(=O)CSc2nnc3c4ccccc4nc(C(C)(C)C)n23)cc1,-14%,i,-1%,i
CC1(OC(=O)c2ccco2)C(=O)C=C2C=C(C3CC3)OC=C2C1=O (stereo unspecified),11µM*,i,-12%,i
SMILES,TDP-43 yeast inh,Abeta rescue,aSyn rescue,FUS suppressor
Cc1ccc(-c2noc(CN(C(=O)COc3cc(C)cc(C)c3C)C(C)C)n2)cc1,17%,i,·,i
CC(=O)c1ccc(NC(=O)Cn2c(-n3nc(C)cc3C)nc(C)c(C)c2=O)cc1,27%,i,·,i
COc1ccc(CNC(=O)/C=C/C(=O)O)cc1,-1%,i,1%,i
CC(C)CCn1c(C(C)O)nc2ccccc21 (stereo unspecified),-11%,i,-3%,i
COc1ccc(S(=O)(=O)c2ccc(O)cc2)cc1,8%,i,4%,i
Cc1ccc(C2CC2c2n[nH]c(=S)n2-c2cccc(Cl)c2)cc1 (stereo unspecified),35µM*,i,9%,i
CCOC(=O)COc1ccc(S(=O)(=O)Nc2ccc3c(c2)OCO3)cc1,-12%,i,?,i
CCn1c(=O)c2cc(C(=O)NC3CCCCCC3)sc2c2ccccc21,16µM*,i,·,i
Cc1c(C(=O)NCc2ccc3c(c2)OCCO3)sc(=O)n1Cc1ccc2c(c1)OCO2,?,i,-1%,?
CC(Oc1cccc(Cl)c1)C(=O)Nc1ccc([N+](=O)[O-])cn1 (stereo unspecified),13µM*,i,-3%,·
CS(=O)(=O)c1ncc(Cl)c(C(=O)Nc2ccc(OC(F)F)cc2)n1,·,i,13%,i
Cc1ccc(-c2nc3ccc(Cl)cn3c2Cc2cccc(F)c2)cc1,14µM*,i,?,i
Nc1c(C(=O)N2CCCCC2)sc(=S)n1-c1ccccc1,19%,i,-19%,i
O=C(CNC(=O)c1ccccc1)NCC(=O)OCC(=O)c1cccc2ccccc12,·,·,1%,·
Cc1nc(Cl)sc1C(=O)Nc1cccc(Cl)c1,14µM*,i,16%,i
CCOc1ccccc1C(=O)Nc1ccc2nc(N3CCN(c4ncccn4)CC3)cc(C)c2c1,18µM*,i,-15%,i
Cc1ccc(NC(=O)CNC(=O)c2ccc(C(C)(C)C)cc2)cc1S(=O)(=O)N1CCOCC1,-17%,i,0%,i
Cc1ccc(C(=O)OC(C)C(=O)Nc2ccc(Cl)cn2)s1 (stereo unspecified),14µM*,i,-14%,i
C=CCSc1nnc2c(n1)[nH]c1c(C)cccc12,11µM*,i,-30%,i
Cc1cc(N/N=C/c2ccc(F)cc2)nc(-n2nc(C)cc2C)n1,15%,13µM*,9%,i
Cc1cccc(N2CCN(C(=O)c3c(C)oc4ncnc(N5CCCCC5)c34)CC2)c1C,35µM*,i,·,i
NC(=O)Cc1nc2scc(-c3ccccc3)c2c(=O)[nH]1,-12%,i,-1%,i
CC1(C(=O)NS(=O)(=O)c2ccc(Cl)cc2)CCN1C(=O)C1(c2ccccc2)CCCC1 (stereo unspecified),14µM*,i,-10%,i
CCCc1nc2ccc(NC(C)=O)cc2c(=O)n1Cc1ccccc1Cl,20µM*,i,-1%,i
COc1ccccc1CNC(=O)c1ccc(-c2ccccc2C(F)(F)F)o1,?,i,15%,i
SMILES,TDP-43 yeast inh,Abeta rescue,aSyn rescue,FUS suppressor
O=C(NC(=S)Nc1ccc(F)c(Cl)c1)C1CC1,3.2µM*,?,-13%,i
O=C(COc1ccc(Cl)cc1)N(Cc1cccs1)C1CCS(=O)(=O)C1 (stereo unspecified),-7%,i,8%,i
Nc1nc(SCc2ccc(F)cc2)ns1,13µM*,?,-13%,i
CCOC(=O)C1CCCN(C(=O)c2sc(-c3ccccc3)nc2C)CC1 (stereo unspecified),0%,i,13%,i
C/C(=N\Nc1ccc(F)cc1F)c1ccc(N2CCOCC2)cc1,1%,i,18%,i
COc1ccccc1N1CCN(C(=O)CSc2n[nH]c(-c3ccccc3)n2)CC1,20%,i,·,i
Cc1cccc(OCCCCn2c(C3CC(=O)N(c4ccc(C)cc4C)C3)nc3ccccc32)c1 (stereo unspecified),32µM*,i,·,?

# Screening data deposited in PubChem BioAssay by National Center for Advancing Translational Sciences (NCATS).
